PubChem BioAssay (NCATS)
Inconclusive results are not listed. Values without a mark were called inactive. The source made the active and inactive calls. Unless noted, calls come from the whole dose curve; as a rule, active = well fitted inhibition curve with a large enough effect in the repeat runs; inconclusive = weak or mixed curves; inactive = flat fitted curve, though single readings scatter.

tested on: not listed separately; test: A High-Content qHTS Against Drug Library for the Identification of Small Molecules that Inhibit DYT1 Early Onset Primary Dystonia-Associated Cell Pathology (AID 1645839; calls by dose curve); conditions: HEK293 Flp-In EGFP-delE TorsinA, punctate imaging, 48 h; series mostly up to 46.1 µM; % pathology change, negative = correction: at the top concentration
In short: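 Cells were seeded and left for 24 h, then dosed with compound alongside tetracycline induction of mutant EGFP-TorsinA. They were incubated for 48 h, fixed in 4% paraformaldehyde, permeabilized and imaged for mislocalization (%pathology) and cell count.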
Potency is the fitted concentration of half-maximal effect.

Question: With Cc1ncc(COP(=O)(O)O)c(C=O)c1O as the molecule, how does the “% pathology change, negative = correction” value (shortened to “% pathology change”) read?
Answer: 0.72%

Question: With NCCNCCNCCN as the molecule, how does the “% pathology change” value read?
Answer: 12.5%

Question: Which “% pathology change” value does the source give for Cc1cc2nc3c(=O)[nH]c(=O)nc-3n(C[C@H](O)[C@H](O)[C@H](O)CO)c2cc1C here?
Answer: 20.5% [at 19.1 µM]

Question: For CC(C)(C(=O)O)c1ccc(C(O)CCCN2CCC(C(O)(c3ccccc3)c3ccccc3)CC2)cc1 (stereo not given), which “% pathology change” value is on record?
Answer: -5.83%

Question: Which “% pathology change” value does the source give for c1ccc(CN(CC2=NCCN2)c2ccccc2)cc1 here?
Answer: -30%

Question: Which % pathology change, negative = correction does the source give for NC(N)=NCCC[C@H](N)C(=O)O here?
Answer: 17.5% [at 4.63 µM]

Question: For C[C@@H](O)[C@H](N)C(=O)O, which “% pathology change” value is on record?
Answer: 2.4% [at 19.1 µM]

Question: Which “% pathology change” value does the source give for O=C(O)Cc1sc(-c2ccccc2)nc1-c1ccc(Cl)cc1 here?
Answer: -14.4%

Question: With CN1[C@@H]2CC(OC(=O)[C@H](CO)c3ccccc3)C[C@H]1[C@@H]1O[C@@H]12 (stereo not given in full) as the molecule, how does the “% pathology change” value read?
Answer: 0.259%

Question: With O=C1O[C@H](CO)[C@@H](O)[C@H](O)[C@H]1O as the molecule, how does the “% pathology change” value read?
Answer: -0.281%

Question: Which Potency does the source give for OCCN1CCN(CCCN2c3ccccc3Sc3ccc(Cl)cc32)CC1 here?
Answer: 3.98 µM (active)

Question: For COc1ccc2[nH]c(S(=O)Cc3ncc(C)c(OC)c3C)nc2n1 (stereo not given), which “% pathology change” value is on record?
Answer: -3.37%

Question: Which “% pathology change” value does the source give for O=C1O[C@H]([C@@H](O)CO)C(O)=C1O here?
Answer: 2.37%

Question: For O=C1c2c(O)cccc2Cc2cccc(O)c21, which “% pathology change” value is on record?
Answer: 9.53%

Question: With Oc1cccc(O)c1 as the molecule, how does the “% pathology change” value read?
Answer: -24.6%

Question: Which “% pathology change” value does the source give for [Cl][In]([Cl])[Cl] here?
Answer: -24.3% [at 91.7 µM]

Question: With CCOC(=O)[C@H](CCc1ccccc1)N[C@@H](C)C(=O)N1C(=O)N(C)C[C@H]1C(=O)O as the molecule, how does the “% pathology change” value read?
Answer: 2.88%

target: Cytochrome P450 2D6 (Homo sapiens) (UniProt P10635); test: Cytochrome P450 family 2 subfamily D member 6 (CYP2D6) small molecule antagonists: luciferase biochemical (cell-free) qHTS assay (AID 1645840); conditions: P450-Glo CYP2D6 enzyme, luciferin luminescence, 1 h; series mostly up to 57.4 µM; activity change, negative = inhibition: at the top concentration; note: nearly all actives have a fitted effect of over 55% in size; for activity change, negative = inhibition: % is set by controls: 0 for no effect and ±100 for the full control effect
In short: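 P450-Glo CYP2D6 system: proluciferin substrate converted by enzyme to luciferin, read by luminescence proportional to activity. Enzyme-substrate mix with compound 10 min at room temperature, then NADPH regeneration 1 h before detection reagent.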

Sequence of Cytochrome P450 2D6 (Homo sapiens) (P10635 whole entry, looked up): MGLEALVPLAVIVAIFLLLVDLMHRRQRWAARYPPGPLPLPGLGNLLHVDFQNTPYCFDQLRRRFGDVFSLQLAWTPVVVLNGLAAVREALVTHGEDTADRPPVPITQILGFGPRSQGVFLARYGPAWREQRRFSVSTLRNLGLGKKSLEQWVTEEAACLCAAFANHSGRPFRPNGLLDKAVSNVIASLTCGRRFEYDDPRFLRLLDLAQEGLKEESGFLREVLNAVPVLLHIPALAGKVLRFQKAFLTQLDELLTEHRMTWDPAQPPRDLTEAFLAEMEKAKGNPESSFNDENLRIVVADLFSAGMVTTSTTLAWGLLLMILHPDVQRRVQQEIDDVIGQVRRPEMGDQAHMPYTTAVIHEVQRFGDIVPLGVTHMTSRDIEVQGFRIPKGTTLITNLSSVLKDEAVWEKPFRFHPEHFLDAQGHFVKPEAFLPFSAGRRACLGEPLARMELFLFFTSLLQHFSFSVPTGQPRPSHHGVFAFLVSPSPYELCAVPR

Question: Which Potency does the source give for CC(CN(C)C)CN1c2ccccc2CCc2ccccc21 (stereo not given) here?
Answer: 2.88 µM (active)

Question: For Cc1ncc(COP(=O)(O)O)c(C=O)c1O, which “activity change, negative = inhibition” value is on record?
Answer: 9.24%

Question: For CCCOC(=O)c1ccccc1, which “activity change, negative = inhibition” value is on record?
Answer: 8.12%

Question: With CC1=C(CC(=O)O)c2cc(F)ccc2/C1=C\c1ccc(S(C)=O)cc1 (stereo not given) as the molecule, how does the “activity change, negative = inhibition” value read?
Answer: -18.5%

Question: With CC(C)(O)c1ccccc1CC[C@@H](SCC1(CC(=O)O)CC1)c1cccc(/C=C/c2ccc3ccc(Cl)cc3n2)c1 as the molecule, how does the “activity change, negative = inhibition” value read?
Answer: 1.43%

Question: Which Potency does the source give for CCCCN(CCCC)CC(O)c1cc(Cl)cc2c1-c1ccc(Cl)cc1/C2=C/c1ccc(Cl)cc1 (stereo not given) here?
Answer: 0.347 µM (active)

Question: With c1ccc(CN(CC2=NCCN2)c2ccccc2)cc1 as the molecule, how does the Potency read?
Answer: 1.74 µM (active)

Question: Which activity change, negative = inhibition does the source give for NC(N)=NCCC[C@H](N)C(=O)O here?
Answer: 2.59% [at 4.83 µM]

Question: Which Potency does the source give for CN(C)CC[C@@H](c1ccc(Cl)cc1)c1ccccn1 here?
Answer: 9.52 µM (active)

Question: For O=C(O)COc1nn(Cc2ccccc2)c2ccccc12, which “activity change, negative = inhibition” value is on record?
Answer: -3.29%

Question: Which Potency does the source give for COc1ccc2[nH]c(S(=O)Cc3ncc(C)c(OC)c3C)nc2n1 (stereo not given) here?
Answer: inactive

Question: With Cc1cccc(C)c1NC(=O)CN(CC(=O)O)CC(=O)O as the molecule, how does the “activity change, negative = inhibition” value read?
Answer: 6.34%

Question: With O=S(=O)(O)NC1CCCCC1 as the molecule, how does the “activity change, negative = inhibition” value read?
Answer: -0.953%

Question: For CSc1ccc2c(c1)C(N1CCN(C)CC1)Cc1ccccc1S2 (stereo not given), which Potency is on record?
Answer: 0.55 µM (active)

Question: Which Potency does the source give for O=C1O[C@H]([C@@H](O)CO)C(O)=C1O here?
Answer: inactive

Question: For O=C1c2c(O)cccc2Cc2cccc(O)c21, which “activity change, negative = inhibition” value is on record?
Answer: -3.72%

Question: With CC(C)(C)C(=O)NCCCC(=O)O as the molecule, how does the “activity change, negative = inhibition” value read?
Answer: 16.9%

Question: With Oc1cccc(O)c1 as the molecule, how does the “activity change, negative = inhibition” value read?
Answer: 7.68%

Question: With O=Cc1ccccc1C=O as the molecule, how does the “activity change, negative = inhibition” value read?
Answer: -14.2%

Question: With COc1ccc2cc1Oc1cc3c(cc1OC)CC[N+](C)(C)[C@H]3Cc1ccc(cc1)Oc1c(OC)c(OC)cc3c1[C@@H](C2)[N+](C)(C)CC3 as the molecule, how does the “activity change, negative = inhibition” value read?
Answer: -22.1%

Question: For [Cl][In]([Cl])[Cl], which “activity change, negative = inhibition” value is on record?
Answer: 6.37% [at 115 µM]

Question: With CC(CN1c2ccccc2Sc2ccccc21)N(C)C (stereo not given) as the molecule, how does the Potency read?
Answer: 2.45 µM (active)

Question: Which Potency does the source give for CCOC(=O)[C@H](CCc1ccccc1)N[C@@H](C)C(=O)N1C(=O)N(C)C[C@H]1C(=O)O here?
Answer: inactive
